According to PubChem BioAssay (NCATS):
Inconclusive results are not listed. Calls of active or inactive are those of the source. Unless noted, calls come from the whole dose curve; as a rule, active = well fitted curve in the direction sought with a large enough effect; inconclusive = small, poorly fitted or top-dose-only effect, or another doubt; inactive = no such curve, though single readings can be large; an effect the other way counts as inactive or inconclusive.

Key:
[1] = AP1 Signaling Pathway (AID 357; active = well fitted curve in either direction with a large enough effect, not every such curve was filed as active;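 note: ME-180 reporter cells stimulated with EGF at its EC50 level; % is set by controls: 0 for no effect and ±100 for the full control effect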); settings: ME-180 AP-1-bla reporter, EGF-induced, beta-lactamase ratio, 5 h; at 7.69 µM (top of the series) unless noted
Outline: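 AP-1-bla ME-180 cells, Opti-MEM + 0.5% dialyzed FBS, plated overnight 37 °C. Cpd titration + EC50 EGF, 5 h 37 °C. CCF4 2.5 h RT; ex 405, em 460/530 ratio → %activity, AC50.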

[2] = NFAT Signaling Pathway (AID 444; active = well fitted curve in either direction with a large enough effect, not every such curve was filed as active;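 note: carbachol stimulus at about its EC50 of 1 µM final; % is set by controls: 0 for no effect and ±100 for the full control effect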); settings: Jurkat NFAT-bla M1, carbachol, beta-lactamase ratio, 5 h; at 7.69 µM (top of the series) unless noted
Outline: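 Jurkat cells carrying an NFAT-driven β-lactamase reporter and co-transfected muscarinic M1 receptor were treated with compound plus carbachol (1 uM final, an EC50 level) for 5 h at 37 °C. CCF4 loading followed for 1 h at RT; 460/530 nm ratio gave %activity.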

[3] = Stat Signaling Pathway (AID 446; active = well fitted curve in either direction with a large enough effect, not every such curve was filed as active;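 note: ME-180 cervical cancer cells given 40 pM IL-6 alongside compound; SIE-controlled beta-lactamase reporter measured as 460/530 nm FRET emission ratio; % is set by controls: 0 for no effect and ±100 for the full control effect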); settings: ME-180 (cervical carcinoma) SIE beta-lactamase reporter, IL-6 stimulated, 5 h; at 7.69 µM (top of the series) unless noted
Outline: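 Compound effects on IL-6-induced STAT reporter activity were measured in ME-180 cells. After overnight culture, cells were co-treated with 40 pM IL-6 for 5 hrs before beta-lactamase substrate loading at room temperature.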

[4] = target: Glucocorticoid receptor (Homo sapiens) (UniProt P04150); experiment: GR-GFP Redistribution (AID 450;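 active = compounds whose dose series gives a full or clear partial fitted curve of increased nuclear translocation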; note: potency is the fitted concentration of half-maximal effect); settings: U2OS GR-GFP nuclear translocation, laser cytometry, 2 h
[5] = target: Glucocorticoid receptor (Homo sapiens) (UniProt P04150); experiment: GR-EFC Redistribution (AID 451; calls by dose curve; note: potency is the fitted concentration of half-maximal effect); settings: CHO-K1 GR-EFC translocation, beta-gal luminescence, 2 h
Outline: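 CHO-K1 cells stably expressing nuclear-localized β-gal enzyme acceptor and GR fused C-terminally to the enzyme donor fragment; ligand-driven nuclear translocation restores β-gal by complementation. Compounds titrated up to 46 uM final, 2 h at 37 °C; luminescence read.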

[6] = target: Guanine nucleotide-binding protein G(i) subunit alpha-1 (Homo sapiens) (UniProt P63096); experiment: qHTS Assay for Inhibitors of RGS12 GoLoco Motif Activity (Green Fluorophore) (AID 879);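 note: 0% = labeled peptide with Gαi1 and full inhibition = labeled peptide alone without protein; negative values mean loss of peptide binding seen as reduced polarization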
Outline: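 A drop in FITC polarization marked displacement of the FITC-tagged RGS12 GoLoco peptide (10 nM) from Gαi1 (50 nM). Compounds were incubated 10 min at room temperature in Tris pH 7.5 buffer containing 150 mM NaCl, 0.1 mM GDP and 0.05% NP40; unlabeled peptide titration served as control.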

[7] = qHTS Assay for Identification of Small Molecule Agonists for Thrombopoietin (TPO) Signaling Pathway (AID 917); note: % is set by controls: 0 for no effect and ±100 for the full control effect
Outline: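 Quantitative HTS for pathway activators: compounds were pin-transferred onto IL-3-starved Ba/F3 cells expressing human TPO receptor, TPO was added at its EC50 (26 pM final), and after 24 hrs at 37 C reporter luciferase was measured.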

[8] = target: Muscarinic acetylcholine receptor M1 (Rattus norvegicus) (UniProt P08482); experiment: qHTS Assay for Antagonists of Acetylcholine Muscarinic M1 Receptor: Measurement of IP-One Response (AID 944); note: nearly all actives have a fitted effect of over 75% in size
Outline: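 Read-out: HTRF competition between d2-IP1 and Eu-cryptate anti-IP1 antibody, emission 620 and 665 nm. Stimulus was carbachol, EC80 (200 nM), for 30 min in M1-CHO cells (rat receptor), after 10 min compound pre-treatment.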

[9] = target: Pyruvate kinase (Leishmania mexicana) (UniProt Q27686); experiment: qHTS Validation Assay for Inhibitors of Leishmania Mexicana Pyruvate Kinase (AID 945);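 note: 0% = DMSO only neutral control wells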
Outline: (§1)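 Eight-point qHTS titrations in triplicate, data normalized to DMSO neutral control. Reaction: 0.2 nM LmPYK E451W mutant, 0.5 mM PEP, 0.1 mM ADP, 7 mM MgCl2, pH 7.2, one hour at room temperature; luminescent ATP detection.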

[10] = target: Pyruvate kinase PKM (Homo sapiens) (UniProt P14618); experiment: qHTS Assay for Activators of Human Muscle Pyruvate Kinase (AID 954; active = well fitted curve in the direction sought with a large enough effect, not every such curve was filed as active;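 note: 0% = uninhibited enzyme and -100% = no enzyme or full thiadiazolimine inhibition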)
Outline: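 A coupled luminescent readout tracked ATP made from ADP by purified PKM2. Final conditions included 0.1 nM enzyme, PEP and ADP at 0.5 and 0.1 mM, pH 7.2 imidazole buffer with BSA, and a one-hour room-temperature reaction.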

[11] = target: Alpha-galactosidase A (Homo sapiens) (UniProt P06280); experiment: Counterscreen for Glucocerebrosidase Inhibitors: qHTS Assay for Human alpha-Galactosidase at pH 4.5 (AID 992); note: 0% is about no effect
Outline: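 Citrate buffer pH 4.5, Tween-20 0.005%. Enzyme 2 nM, substrate 80 uM, 20 min RT. Stop pH 10. Fluorescence Ex 365/Em 440. AC50 by Hill fit.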

[12] = target: alpha-glucosidase (Oryza sativa, rice) (UniProt Q653V4); experiment: Counterscreen for Glucocerebrosidase Inhibitors: qHTS Assay for Rice alpha-Glucosidase at pH 5.0 (AID 997);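 note: 0% = full activity with enzyme and -100% = basal without enzyme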
Outline: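 Endpoint fluorogenic assay at pH 5.0: compounds (0.7 nM to 77 uM) titrated against 4 nM rice enzyme and 400 uM 4-MU-alpha-glucoside for 20 min at room temperature; NaOH/glycine stop, read ex 365/em 440 nm, Hill-fitted AC50.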

[13] = target: 3',5'-cyclic-AMP phosphodiesterase 4B (Homo sapiens) (UniProt Q07343); experiment: qHTS Assay for Inhibitors of PDE-IV (AID 607; active = well fitted activation curve with a large enough effect in the main read-out, with a control signal flat, not every such curve was filed as active; note: % of control where 0% means no effect)
Outline: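 ACTOne HEK293 cells carry a modified cAMP-gated CNG channel and express endogenous PDE4; plated 1000 cells/well, compounds up to 22.9 uM final. Membrane-potential dye fluorescence (ex 535/em 590) was read; parental cells received 10 uM forskolin + 100 uM RO 20-1724.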

[14] = qHTS Assay for Identification of Small Molecule Antagonists for NFkB Signaling Pathway (AID 895; active = well fitted inhibition curve with a large enough effect in the signal ratio, with a control signal flat, not every such curve was filed as active; the % refers to the signal ratio; note: % is set by controls: 0 for no effect and ±100 for the full control effect)
Outline: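 NFkB-bla ME-180 cervical carcinoma cells with beta-lactamase reporter under NFkB response element; compounds added, then TNF alpha at 10 pM final (EC50), 5 h at 37 C. LiveBLAzer substrate 2 h, room temperature; emission 460/530 nm at 405 nm excitation.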

[15] = target: Pyruvate kinase (Leishmania mexicana) (UniProt Q27686); experiment: qHTS Validation Assay for Activators of Leishmania Mexicana Pyruvate Kinase (AID 959)
Outline: as §1

[16] = target: Cytochrome P450 1A2 (Homo sapiens) (UniProt P05177); experiment: p450-cyp1a2 (AID 410; calls by dose curve; note: potency is the fitted concentration of half-maximal effect;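 for activity change, negative = inhibition: -100% = full effect of reference inhibitor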)
Outline: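 20nM CYP1A2, 100uM Luciferin-ME (=Km), 100mM KPO4; cpd 10 min RT; +NADPH regen, 60 min RT; stop/detect 20 min; luminescence. Normalized to furafylline 57 uM = full inhibition.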

[17] = target: Mitogen-activated protein kinase 10 (Mus musculus) (UniProt Q61831); experiment: JNK3 AlphaScreen Assay (AID 530; active = well fitted curve in either direction with a large enough effect, not every such curve was filed as active)
Outline: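 Biotinylated GST-cJun(1-79) served as substrate for JNK3 in HepG2 lysates stimulated with IL-1beta and TNF-alpha. ATP was 10 uM final, pH 7.6. Ser73 phosphorylation was quantified by AlphaScreen (680 nm excitation).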

[18] = target: Muscarinic acetylcholine receptor M1 (Rattus norvegicus) (UniProt P08482); experiment: qHTS Assay for Antagonists of Acetylcholine Muscarinic M1 Receptor: Kinetic Measurement of Intracellular Calcium Response (AID 943); note: nearly all actives have a fitted effect of over 75% in size; note: potency is the fitted concentration of half-maximal effect;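 for activity change, negative = inhibition: Fluo-4 calcium signal as peak divided by basal fluorescence over 4 min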
Outline: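 Read-out: peak over basal Fluo-4 fluorescence, kinetic at 1 Hz for 4 min after EC80 carbachol (100 nM final). Rat M1-CHO cells, dye loaded 1 h at 37C, compound added 10 min before agonist.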

[19] = target: Cytochrome P450 3A4 (Homo sapiens) (UniProt P08684); experiment: qHTS Assay for Inhibitors and Substrates of Cytochrome P450 3A4 (AID 884); note: potency is the fitted concentration of half-maximal effect; nearly all actives have a fitted effect of over 50% in size
Outline: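 Luminescent readout of luciferin produced by CYP3A4 (20 nM) dealkylation of Luciferin-PPXE, 25 uM (its KM). NADPH-driven reaction ran 60 min at RT after 10 min compound preincubation; data scaled to 57 uM ketoconazole as 100% inhibition.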

[20] = target: Cytochrome P450 3A4 (Homo sapiens) (UniProt P08684); experiment: qHTS Assay for Activators of Cytochrome P450 3A4 (AID 885); note: nearly all actives have a fitted effect of over 65% in size
Outline: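 CYP3A4 activity: Luciferin-PPXE O-dealkylation, 25uM substrate, 200mM KPO4, RT throughout. Read-out is luciferase luminescence; higher values reflect activation.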

[21] = target: Cytochrome P450 2C19 (Homo sapiens) (UniProt P33261); experiment: qHTS Assay for Inhibitors and Substrates of Cytochrome P450 2C19 (AID 899); note: potency is the fitted concentration of half-maximal effect; nearly all actives have a fitted effect of over 60% in size
Outline: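 In 50mM KPO4, the reaction held 5nM enzyme and KM-level (10uM) Luciferin-H EGE; it ran 60 min at 37C after NADPH regeneration and a 10 min compound preincubation. Luminescence values were scaled to 57uM ketoconazole as complete inhibition.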

[22] = qHTS Assay for Identification of Small Molecule Antagonists for Thrombopoietin (TPO) Signaling Pathway (AID 918); settings: TPO-dependent cell signaling reporter, antagonist mode; note: potency is the fitted concentration of half-maximal effect; nearly all actives have a fitted effect of over 60% in size
Outline: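 Luminescence read-out: GPIIb-promoter luciferase in Ba/F3 cells carrying human TPO receptor. Compounds added with 26 pM TPO (EC50), 24 hrs, 37 C, 5% CO2; cells deprived of IL-3 overnight beforehand. Inhibition of signal scored.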

[23] = target: Cytochrome P450 2D6 (Homo sapiens) (UniProt P10635); experiment: qHTS Assay for Inhibitors and Substrates of Cytochrome P450 2D6 (AID 891); note: potency is the fitted concentration of half-maximal effect; nearly all actives have a fitted effect of over 60% in size
Outline: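 Luminescent read-out of luciferin formed by 5 nM human CYP2D6 demethylating 30 uM Luciferin-ME EGE (Km level) over 60 min at room temperature after NADPH regeneration addition. Data normalized to full inhibition by 1.43 uM quinidine.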

Pyruvate kinase PKM (Homo sapiens), sequence (P14618 whole entry, looked up): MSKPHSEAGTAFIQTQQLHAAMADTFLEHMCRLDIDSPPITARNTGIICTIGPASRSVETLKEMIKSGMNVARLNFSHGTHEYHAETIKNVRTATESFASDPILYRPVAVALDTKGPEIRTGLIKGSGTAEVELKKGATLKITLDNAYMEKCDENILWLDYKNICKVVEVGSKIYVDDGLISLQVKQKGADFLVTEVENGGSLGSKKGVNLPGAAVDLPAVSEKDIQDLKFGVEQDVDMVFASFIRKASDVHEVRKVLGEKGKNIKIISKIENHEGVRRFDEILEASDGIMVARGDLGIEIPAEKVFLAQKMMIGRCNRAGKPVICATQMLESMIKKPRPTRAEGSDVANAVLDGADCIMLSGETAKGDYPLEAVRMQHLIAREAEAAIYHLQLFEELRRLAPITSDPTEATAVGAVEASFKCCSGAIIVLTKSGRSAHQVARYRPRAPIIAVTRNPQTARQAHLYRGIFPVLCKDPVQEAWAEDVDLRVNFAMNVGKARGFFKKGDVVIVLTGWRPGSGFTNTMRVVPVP
3',5'-cyclic-AMP phosphodiesterase 4B (Homo sapiens), sequence (Q07343 whole entry, looked up): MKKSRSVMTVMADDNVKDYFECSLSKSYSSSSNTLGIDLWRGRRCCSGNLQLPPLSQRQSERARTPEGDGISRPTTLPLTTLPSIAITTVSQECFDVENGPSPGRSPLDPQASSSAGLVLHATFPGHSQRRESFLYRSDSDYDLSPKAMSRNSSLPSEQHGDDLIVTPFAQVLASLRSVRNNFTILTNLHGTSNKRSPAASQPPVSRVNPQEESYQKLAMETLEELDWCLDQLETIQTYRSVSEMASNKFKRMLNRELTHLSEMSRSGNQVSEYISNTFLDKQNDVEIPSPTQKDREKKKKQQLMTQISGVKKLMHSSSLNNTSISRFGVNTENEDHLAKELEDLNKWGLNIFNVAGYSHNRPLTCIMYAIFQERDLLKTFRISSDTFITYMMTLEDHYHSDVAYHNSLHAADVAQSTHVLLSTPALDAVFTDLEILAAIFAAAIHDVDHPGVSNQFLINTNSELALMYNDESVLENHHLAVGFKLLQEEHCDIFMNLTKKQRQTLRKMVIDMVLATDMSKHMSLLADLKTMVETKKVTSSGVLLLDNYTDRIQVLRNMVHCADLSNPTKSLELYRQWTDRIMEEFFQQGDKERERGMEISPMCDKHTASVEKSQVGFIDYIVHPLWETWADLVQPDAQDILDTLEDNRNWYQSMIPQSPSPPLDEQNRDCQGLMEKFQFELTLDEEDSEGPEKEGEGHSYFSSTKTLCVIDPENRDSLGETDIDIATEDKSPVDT
Guanine nucleotide-binding protein G(i) subunit alpha-1 (Homo sapiens), sequence (P63096 whole entry, looked up): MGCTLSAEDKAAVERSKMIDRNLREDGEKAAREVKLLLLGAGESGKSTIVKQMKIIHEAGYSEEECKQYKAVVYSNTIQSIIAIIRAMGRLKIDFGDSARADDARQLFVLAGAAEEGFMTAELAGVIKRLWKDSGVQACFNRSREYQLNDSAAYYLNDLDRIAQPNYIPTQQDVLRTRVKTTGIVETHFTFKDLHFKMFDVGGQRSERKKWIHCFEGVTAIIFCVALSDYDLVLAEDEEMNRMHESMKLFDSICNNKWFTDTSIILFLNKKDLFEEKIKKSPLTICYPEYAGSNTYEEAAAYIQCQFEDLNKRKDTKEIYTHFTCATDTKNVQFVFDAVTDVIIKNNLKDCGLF
Cytochrome P450 1A2 (Homo sapiens), sequence (P05177 whole entry, looked up): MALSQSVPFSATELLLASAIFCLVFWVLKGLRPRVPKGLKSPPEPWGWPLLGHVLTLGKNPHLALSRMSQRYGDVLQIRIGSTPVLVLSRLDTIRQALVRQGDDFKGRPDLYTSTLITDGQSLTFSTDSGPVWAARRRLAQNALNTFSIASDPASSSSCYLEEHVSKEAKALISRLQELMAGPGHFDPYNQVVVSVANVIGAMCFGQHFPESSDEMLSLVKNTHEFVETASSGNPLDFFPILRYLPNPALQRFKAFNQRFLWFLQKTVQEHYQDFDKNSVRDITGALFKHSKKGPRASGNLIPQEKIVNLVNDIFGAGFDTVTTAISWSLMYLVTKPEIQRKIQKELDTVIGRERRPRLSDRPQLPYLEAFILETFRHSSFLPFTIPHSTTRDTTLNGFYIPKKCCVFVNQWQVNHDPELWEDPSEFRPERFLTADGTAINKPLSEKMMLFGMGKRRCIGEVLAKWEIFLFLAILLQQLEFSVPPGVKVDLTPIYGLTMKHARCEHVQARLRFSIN
Glucocorticoid receptor (Homo sapiens), sequence (P04150 whole entry, looked up, the tested form may be a part): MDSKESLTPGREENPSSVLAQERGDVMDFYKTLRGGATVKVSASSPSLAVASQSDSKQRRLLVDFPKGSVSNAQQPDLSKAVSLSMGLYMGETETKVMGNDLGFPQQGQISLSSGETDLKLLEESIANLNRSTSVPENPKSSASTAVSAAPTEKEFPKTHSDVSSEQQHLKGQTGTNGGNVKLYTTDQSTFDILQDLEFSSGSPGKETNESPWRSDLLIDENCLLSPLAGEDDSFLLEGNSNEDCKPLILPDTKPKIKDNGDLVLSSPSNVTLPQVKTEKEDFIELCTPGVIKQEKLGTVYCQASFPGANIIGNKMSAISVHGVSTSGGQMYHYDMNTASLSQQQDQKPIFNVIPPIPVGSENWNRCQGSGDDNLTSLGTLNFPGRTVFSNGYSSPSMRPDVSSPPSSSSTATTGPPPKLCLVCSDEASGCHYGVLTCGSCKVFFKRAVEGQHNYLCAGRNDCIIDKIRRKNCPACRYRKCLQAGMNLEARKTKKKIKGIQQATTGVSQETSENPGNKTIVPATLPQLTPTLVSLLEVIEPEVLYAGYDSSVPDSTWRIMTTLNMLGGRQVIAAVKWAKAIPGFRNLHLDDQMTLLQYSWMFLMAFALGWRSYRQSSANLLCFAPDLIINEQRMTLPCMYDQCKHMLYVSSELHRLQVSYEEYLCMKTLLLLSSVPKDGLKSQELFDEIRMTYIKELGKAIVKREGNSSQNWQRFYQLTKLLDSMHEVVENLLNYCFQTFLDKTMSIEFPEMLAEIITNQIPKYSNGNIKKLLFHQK
Alpha-galactosidase A (Homo sapiens), sequence (P06280 whole entry, looked up): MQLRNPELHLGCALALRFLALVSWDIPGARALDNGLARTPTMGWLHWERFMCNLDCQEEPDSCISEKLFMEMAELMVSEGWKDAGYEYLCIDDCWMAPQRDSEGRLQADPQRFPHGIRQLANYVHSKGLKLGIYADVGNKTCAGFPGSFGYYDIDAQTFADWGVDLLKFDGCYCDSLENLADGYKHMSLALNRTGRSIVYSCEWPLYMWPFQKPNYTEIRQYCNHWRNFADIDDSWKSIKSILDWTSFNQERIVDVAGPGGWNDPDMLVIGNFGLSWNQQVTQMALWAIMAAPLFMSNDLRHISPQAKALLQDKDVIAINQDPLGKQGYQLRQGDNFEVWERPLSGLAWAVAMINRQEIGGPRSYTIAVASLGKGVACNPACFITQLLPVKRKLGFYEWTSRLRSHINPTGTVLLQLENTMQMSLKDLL
Pyruvate kinase (Leishmania mexicana), sequence (Q27686 2-499 E452W): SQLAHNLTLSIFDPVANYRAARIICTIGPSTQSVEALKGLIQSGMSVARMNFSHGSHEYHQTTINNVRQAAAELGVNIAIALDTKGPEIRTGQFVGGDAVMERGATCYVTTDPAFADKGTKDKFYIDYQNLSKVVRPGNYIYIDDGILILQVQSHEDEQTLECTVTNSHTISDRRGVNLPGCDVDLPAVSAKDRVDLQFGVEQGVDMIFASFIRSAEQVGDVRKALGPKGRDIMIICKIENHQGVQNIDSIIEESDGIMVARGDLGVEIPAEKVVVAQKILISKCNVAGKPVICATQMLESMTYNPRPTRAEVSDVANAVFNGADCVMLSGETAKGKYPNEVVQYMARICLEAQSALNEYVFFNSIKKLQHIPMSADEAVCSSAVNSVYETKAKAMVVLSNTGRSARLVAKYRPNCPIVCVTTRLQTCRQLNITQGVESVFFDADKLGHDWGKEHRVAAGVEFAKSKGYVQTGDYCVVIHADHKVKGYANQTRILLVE
Muscarinic acetylcholine receptor M1 (Rattus norvegicus), sequence (P08482 whole entry, looked up): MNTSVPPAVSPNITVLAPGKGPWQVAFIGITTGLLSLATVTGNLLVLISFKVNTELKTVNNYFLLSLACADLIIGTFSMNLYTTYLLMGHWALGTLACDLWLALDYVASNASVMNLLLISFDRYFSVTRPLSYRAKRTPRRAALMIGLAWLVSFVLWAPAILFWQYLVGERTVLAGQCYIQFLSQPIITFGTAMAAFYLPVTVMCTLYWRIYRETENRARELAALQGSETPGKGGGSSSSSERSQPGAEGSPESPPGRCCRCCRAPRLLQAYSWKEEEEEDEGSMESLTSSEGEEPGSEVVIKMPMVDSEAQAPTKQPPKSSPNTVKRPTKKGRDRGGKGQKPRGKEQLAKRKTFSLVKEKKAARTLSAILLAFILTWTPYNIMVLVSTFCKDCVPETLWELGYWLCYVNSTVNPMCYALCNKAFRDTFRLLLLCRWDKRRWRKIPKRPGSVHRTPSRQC
Cytochrome P450 3A4 (Homo sapiens), sequence (P08684 whole entry, looked up): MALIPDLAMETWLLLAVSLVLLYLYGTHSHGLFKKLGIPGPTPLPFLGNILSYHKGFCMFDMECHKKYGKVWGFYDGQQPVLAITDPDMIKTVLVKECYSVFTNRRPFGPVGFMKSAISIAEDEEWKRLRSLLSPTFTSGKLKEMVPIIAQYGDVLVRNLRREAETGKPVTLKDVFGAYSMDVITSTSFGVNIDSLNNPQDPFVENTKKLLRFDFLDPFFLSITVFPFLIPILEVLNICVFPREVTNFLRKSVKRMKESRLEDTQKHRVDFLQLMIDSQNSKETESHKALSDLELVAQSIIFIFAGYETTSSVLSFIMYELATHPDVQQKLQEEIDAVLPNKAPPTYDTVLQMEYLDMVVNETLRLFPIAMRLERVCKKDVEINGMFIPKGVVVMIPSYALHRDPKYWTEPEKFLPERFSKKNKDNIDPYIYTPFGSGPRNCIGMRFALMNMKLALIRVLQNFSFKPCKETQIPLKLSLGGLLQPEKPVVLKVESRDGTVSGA

COc1ccc(CCN(C)CCC[C@@](C#N)(c2cc(OC)c(OC)c(OC)c2)C(C)C)cc1OC
inactive: activity change, negative = inhibition [1] 2.08% [at 38 µM] | activity change, negative = inhibition [2] -29.4% [at 38 µM] | activity, negative = inhibition [3] -12.4% [at 38 µM] | Potency [4] > 46 µM | Potency [5] > 46 µM | outcome [6] | outcome [7] | Potency [8] | outcome [9] | outcome [10] | outcome [11] | Potency [12]

CO/N=C(\C(=O)N[C@@H]1C(=O)N2C(C(=O)O)=C(CSc3nc(=O)c(O)nn3C)CS[C@@H]12)c1csc(N)n1
inactive: activity change, negative = inhibition [1] -11.1% [at 38 µM] | activity change, negative = inhibition [2] 4.37% [at 38 µM] | Potency [4] > 46 µM | Potency [5] > 46 µM | Potency [13] | outcome [6] | Potency [14] | outcome [7] | Potency [8] | outcome [9] | outcome [10] | outcome [11] | Potency [12]
active: Potency [15] 25.1 µM

CN1[C@@H]2CC[C@H]1CC(NC(=O)c1nn(C)c3ccccc13)C2 (some centres undefined)
inactive: Potency [16] | activity change, negative = inhibition [2] -9.68% [at 38 µM] | Potency [4] > 46 µM | Potency [5] > 46 µM | Potency [17] | Potency [13] | outcome [7] | Potency [18] | Potency [8] | outcome [9] | outcome [10] | outcome [11] | Potency [12]

CO[C@@H]1/C=C\O[C@@]2(C)Oc3c(C)c(O)c4c(c3C2=O)C(=N[C@H]2CC[C@H](O)O[C@@H]2C)C=C(NC(=O)/C(C)=C\C(=O)[C@@H]2C[C@@H]2[C@@H](O)[C@H](C)[C@@H](O)[C@H](C)[C@H](OC(C)=O)[C@@H]1C)C4=O
active: Potency [19] 1.26 µM | Potency [21] 2.51 µM
inactive: activity change, negative = inhibition [1] 26.3% | Potency [16] | activity, negative = inhibition [3] -2.6% | Potency [4] > 46 µM | Potency [5] > 9.22 µM | Potency [17] | Potency [13] | Potency [20]

O=S(=O)(NCCNC/C=C\c1ccc(Br)cc1)c1cccc2cnccc12
active: Potency [16] 2 µM | Potency [22] 10 µM | Potency [18] 14.1 µM
inactive: activity change, negative = inhibition [2] -7.5% [at 38 µM] | Potency [4] > 46 µM | Potency [5] > 46 µM | Potency [17] | outcome [6] | outcome [9] | outcome [10] | outcome [11] | Potency [12]

Oc1c([C@H](Nc2ccccn2)c2ccccc2)ccc2cccnc12
inactive: activity change, negative = inhibition [1] -3.08% | activity change, negative = inhibition [16] -21.9% [at 2.29 µM] | activity, negative = inhibition [3] 15.1% | Potency [4] > 46 µM | Potency [5] > 9.22 µM | Potency [17] | Potency [13]
active: Potency [23] 316 nM
